Source: ChEMBL document CHEMBL1961873, “Compounds: GSK PKIS; Assays: Nanosyn kinase panel” (2012)

Assays:
[1] = target: T1, Inhibitor of nuclear factor kappa-B kinase subunit epsilon (Homo sapiens) (UniProt Q14164); details: at 1 µM;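 also: reported values are averaged percent inhibition figures against human IKKε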
T1 sequence (whole entry): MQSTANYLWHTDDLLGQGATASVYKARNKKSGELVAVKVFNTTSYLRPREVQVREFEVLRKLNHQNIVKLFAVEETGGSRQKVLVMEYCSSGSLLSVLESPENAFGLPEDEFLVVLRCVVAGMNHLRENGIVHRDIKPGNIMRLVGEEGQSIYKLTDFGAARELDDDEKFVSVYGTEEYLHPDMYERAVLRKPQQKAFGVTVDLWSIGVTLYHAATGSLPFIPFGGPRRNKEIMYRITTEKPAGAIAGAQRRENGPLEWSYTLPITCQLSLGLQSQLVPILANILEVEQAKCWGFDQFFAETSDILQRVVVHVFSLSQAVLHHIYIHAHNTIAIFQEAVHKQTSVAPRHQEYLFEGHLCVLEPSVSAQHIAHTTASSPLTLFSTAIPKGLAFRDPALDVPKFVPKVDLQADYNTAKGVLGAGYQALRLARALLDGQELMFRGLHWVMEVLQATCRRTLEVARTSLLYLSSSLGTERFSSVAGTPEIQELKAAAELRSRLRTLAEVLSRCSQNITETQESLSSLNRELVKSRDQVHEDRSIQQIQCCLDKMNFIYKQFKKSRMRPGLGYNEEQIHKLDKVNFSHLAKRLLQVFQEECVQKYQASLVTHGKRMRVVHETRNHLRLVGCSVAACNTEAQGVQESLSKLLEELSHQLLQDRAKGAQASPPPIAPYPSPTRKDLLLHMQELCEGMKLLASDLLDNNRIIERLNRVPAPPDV

[2] = target: T2, Serine/threonine-protein kinase Nek1 (Homo sapiens) (UniProt Q96PY6); details: at 0.1 µM
T2 sequence (whole entry): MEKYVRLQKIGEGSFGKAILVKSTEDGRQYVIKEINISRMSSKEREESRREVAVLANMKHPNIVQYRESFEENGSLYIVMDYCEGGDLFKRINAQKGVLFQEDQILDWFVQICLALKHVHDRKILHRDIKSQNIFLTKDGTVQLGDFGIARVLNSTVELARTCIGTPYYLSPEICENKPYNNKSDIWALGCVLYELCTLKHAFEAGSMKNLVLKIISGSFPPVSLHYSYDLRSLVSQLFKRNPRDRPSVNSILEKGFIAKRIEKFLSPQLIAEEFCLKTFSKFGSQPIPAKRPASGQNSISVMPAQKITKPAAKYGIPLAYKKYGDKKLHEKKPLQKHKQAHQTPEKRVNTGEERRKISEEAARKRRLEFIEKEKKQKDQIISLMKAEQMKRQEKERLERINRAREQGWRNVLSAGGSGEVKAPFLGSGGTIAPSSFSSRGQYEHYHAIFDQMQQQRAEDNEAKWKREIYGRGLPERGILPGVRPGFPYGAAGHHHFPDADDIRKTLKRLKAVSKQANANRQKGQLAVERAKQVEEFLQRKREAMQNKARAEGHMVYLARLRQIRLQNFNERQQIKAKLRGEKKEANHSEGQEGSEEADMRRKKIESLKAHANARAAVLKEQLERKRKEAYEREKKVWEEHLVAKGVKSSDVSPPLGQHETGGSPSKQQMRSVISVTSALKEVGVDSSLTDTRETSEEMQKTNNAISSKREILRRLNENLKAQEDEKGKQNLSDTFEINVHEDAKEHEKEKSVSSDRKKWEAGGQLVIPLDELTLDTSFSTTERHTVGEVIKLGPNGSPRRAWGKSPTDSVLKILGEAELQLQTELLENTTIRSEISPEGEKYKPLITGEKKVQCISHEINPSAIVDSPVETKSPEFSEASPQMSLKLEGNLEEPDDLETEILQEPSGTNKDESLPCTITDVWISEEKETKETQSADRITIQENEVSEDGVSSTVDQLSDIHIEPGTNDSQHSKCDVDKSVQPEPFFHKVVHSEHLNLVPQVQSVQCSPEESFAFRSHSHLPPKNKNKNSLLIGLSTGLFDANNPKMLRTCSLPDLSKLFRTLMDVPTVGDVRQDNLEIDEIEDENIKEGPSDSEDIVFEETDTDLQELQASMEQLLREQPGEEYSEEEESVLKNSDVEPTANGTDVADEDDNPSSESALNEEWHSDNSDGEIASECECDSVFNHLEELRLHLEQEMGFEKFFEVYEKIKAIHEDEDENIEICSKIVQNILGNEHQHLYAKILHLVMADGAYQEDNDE

[3] = target: T2, Serine/threonine-protein kinase Nek1 (Homo sapiens); details: at 1 µM
[4] = target: T3, Serine/threonine-protein kinase Nek2 (Homo sapiens) (UniProt P51955); details: at 0.1 µM
T3 sequence (whole entry): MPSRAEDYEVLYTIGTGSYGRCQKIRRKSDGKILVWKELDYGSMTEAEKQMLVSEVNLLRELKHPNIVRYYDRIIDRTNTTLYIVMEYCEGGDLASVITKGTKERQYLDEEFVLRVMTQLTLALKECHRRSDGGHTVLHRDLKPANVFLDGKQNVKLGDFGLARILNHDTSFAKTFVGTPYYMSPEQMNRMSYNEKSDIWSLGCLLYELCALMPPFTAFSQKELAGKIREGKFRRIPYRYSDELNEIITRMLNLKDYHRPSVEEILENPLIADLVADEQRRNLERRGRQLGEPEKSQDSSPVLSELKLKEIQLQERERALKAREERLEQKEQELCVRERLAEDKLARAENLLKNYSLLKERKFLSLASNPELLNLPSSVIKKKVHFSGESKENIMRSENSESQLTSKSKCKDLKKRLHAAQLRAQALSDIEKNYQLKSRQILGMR

[5] = target: T3, Serine/threonine-protein kinase Nek2 (Homo sapiens); details: at 1 µM
[6] = target: Serine/threonine-protein kinase Nek6 (Homo sapiens) (UniProt Q9HC98); details: at 0.1 µM
[7] = target: Serine/threonine-protein kinase Nek6 (Homo sapiens) (UniProt Q9HC98); details: at 1 µM
[8] = target: Serine/threonine-protein kinase Nek7 (Homo sapiens) (UniProt Q8TDX7); details: at 0.1 µM
[9] = target: Serine/threonine-protein kinase Nek7 (Homo sapiens) (UniProt Q8TDX7); details: at 1 µM
[10] = target: T4, Serine/threonine-protein kinase Nek9 (Homo sapiens) (UniProt Q8TD19); details: at 0.1 µM
T4 sequence (whole entry): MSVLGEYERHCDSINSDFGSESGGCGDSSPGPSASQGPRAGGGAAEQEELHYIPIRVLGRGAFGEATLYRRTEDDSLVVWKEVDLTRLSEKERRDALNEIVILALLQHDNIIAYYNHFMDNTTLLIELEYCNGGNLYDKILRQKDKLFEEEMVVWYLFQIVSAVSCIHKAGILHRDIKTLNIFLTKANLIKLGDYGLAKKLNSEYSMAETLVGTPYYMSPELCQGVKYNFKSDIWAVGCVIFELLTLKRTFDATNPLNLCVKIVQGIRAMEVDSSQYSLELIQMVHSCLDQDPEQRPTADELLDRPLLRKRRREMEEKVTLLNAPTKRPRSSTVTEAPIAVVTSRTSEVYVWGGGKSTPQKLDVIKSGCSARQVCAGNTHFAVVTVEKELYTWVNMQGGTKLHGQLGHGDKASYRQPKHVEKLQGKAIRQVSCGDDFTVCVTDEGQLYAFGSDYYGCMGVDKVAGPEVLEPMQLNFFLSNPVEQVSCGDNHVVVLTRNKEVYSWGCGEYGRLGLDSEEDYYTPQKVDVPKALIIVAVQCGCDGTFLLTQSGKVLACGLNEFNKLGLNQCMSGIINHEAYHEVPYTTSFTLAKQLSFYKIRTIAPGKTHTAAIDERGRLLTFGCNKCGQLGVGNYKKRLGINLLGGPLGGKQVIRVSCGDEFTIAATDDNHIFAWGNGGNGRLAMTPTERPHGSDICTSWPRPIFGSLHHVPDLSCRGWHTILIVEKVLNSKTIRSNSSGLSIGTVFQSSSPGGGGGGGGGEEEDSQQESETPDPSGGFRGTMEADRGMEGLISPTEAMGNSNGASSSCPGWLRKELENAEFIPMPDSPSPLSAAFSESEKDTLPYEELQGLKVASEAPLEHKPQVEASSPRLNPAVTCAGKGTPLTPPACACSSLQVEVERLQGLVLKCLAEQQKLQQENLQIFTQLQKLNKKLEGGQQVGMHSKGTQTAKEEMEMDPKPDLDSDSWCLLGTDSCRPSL

[11] = target: T4, Serine/threonine-protein kinase Nek9 (Homo sapiens); details: at 1 µM
[12] = target: Serine/threonine-protein kinase PLK1 (Homo sapiens) (UniProt P53350); details: at 0.1 µM
[13] = target: Serine/threonine-protein kinase PLK1 (Homo sapiens) (UniProt P53350); details: at 1 µM
[14] = target: T5, Dual specificity protein kinase TTK (Homo sapiens) (UniProt P33981); details: at 0.1 µM
T5 sequence (whole entry): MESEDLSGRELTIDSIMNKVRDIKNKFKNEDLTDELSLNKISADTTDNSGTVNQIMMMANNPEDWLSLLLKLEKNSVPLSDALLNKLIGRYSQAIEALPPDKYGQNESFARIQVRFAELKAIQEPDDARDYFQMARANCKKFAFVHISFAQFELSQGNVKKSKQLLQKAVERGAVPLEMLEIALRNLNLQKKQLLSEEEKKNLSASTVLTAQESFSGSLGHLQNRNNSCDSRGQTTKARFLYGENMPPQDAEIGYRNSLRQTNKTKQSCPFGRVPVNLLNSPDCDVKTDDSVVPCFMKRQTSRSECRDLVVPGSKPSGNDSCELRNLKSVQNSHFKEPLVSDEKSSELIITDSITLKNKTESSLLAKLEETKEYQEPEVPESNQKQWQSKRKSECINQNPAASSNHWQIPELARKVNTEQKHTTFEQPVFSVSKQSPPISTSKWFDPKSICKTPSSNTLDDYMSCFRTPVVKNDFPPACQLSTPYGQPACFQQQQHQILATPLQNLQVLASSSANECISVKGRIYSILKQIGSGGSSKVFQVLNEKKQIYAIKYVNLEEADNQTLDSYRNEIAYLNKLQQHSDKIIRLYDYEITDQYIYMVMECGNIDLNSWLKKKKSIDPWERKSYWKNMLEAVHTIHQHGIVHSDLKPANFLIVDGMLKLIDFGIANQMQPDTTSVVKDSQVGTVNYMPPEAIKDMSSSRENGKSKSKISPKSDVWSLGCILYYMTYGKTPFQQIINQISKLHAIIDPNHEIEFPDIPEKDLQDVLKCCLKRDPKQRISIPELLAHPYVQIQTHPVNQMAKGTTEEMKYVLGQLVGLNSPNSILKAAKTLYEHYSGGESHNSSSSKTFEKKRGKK

[15] = system: T6, Receptor-type tyrosine-protein kinase FLT3 (Homo sapiens), P36888 [D835Y]; details: at 1 µM
T6 sequence (whole entry): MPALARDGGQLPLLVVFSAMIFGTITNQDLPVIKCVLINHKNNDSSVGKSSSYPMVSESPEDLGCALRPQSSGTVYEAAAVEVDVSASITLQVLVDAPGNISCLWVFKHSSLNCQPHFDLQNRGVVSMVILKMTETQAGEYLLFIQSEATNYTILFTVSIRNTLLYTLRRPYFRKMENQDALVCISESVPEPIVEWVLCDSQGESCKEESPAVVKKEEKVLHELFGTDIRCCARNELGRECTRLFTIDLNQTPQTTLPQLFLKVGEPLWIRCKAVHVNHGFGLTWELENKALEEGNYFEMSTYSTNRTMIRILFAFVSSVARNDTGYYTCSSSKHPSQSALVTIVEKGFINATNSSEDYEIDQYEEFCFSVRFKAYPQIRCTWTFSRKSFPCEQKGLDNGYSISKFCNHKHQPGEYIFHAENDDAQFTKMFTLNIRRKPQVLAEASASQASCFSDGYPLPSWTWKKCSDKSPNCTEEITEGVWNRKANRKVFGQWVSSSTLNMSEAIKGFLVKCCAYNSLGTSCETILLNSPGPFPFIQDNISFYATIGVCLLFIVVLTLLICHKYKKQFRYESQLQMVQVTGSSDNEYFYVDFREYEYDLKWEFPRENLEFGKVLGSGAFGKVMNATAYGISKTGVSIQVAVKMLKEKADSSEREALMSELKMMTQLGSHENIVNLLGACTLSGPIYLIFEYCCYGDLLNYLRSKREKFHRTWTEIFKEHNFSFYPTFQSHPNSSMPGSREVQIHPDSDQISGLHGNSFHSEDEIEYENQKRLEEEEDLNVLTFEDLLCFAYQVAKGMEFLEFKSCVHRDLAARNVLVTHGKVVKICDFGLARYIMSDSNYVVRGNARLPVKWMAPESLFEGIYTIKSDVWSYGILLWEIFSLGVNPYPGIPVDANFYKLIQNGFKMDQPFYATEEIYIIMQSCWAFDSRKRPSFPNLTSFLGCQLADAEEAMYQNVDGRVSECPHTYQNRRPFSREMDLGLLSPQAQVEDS

[16] = target: Vascular endothelial growth factor receptor 3 (Homo sapiens) (UniProt P35916); details: at 0.1 µM
[17] = target: Vascular endothelial growth factor receptor 3 (Homo sapiens) (UniProt P35916); details: at 1 µM
[18] = target: Macrophage colony-stimulating factor 1 receptor (Homo sapiens) (UniProt P07333); details: at 0.1 µM
[19] = target: Macrophage colony-stimulating factor 1 receptor (Homo sapiens) (UniProt P07333); details: at 1 µM
[20] = target: Tyrosine-protein kinase Fyn (Homo sapiens) (UniProt P06241); details: at 0.1 µM
Sequence of Tyrosine-protein kinase Fyn (Homo sapiens) (P06241 2-537 limits assumed): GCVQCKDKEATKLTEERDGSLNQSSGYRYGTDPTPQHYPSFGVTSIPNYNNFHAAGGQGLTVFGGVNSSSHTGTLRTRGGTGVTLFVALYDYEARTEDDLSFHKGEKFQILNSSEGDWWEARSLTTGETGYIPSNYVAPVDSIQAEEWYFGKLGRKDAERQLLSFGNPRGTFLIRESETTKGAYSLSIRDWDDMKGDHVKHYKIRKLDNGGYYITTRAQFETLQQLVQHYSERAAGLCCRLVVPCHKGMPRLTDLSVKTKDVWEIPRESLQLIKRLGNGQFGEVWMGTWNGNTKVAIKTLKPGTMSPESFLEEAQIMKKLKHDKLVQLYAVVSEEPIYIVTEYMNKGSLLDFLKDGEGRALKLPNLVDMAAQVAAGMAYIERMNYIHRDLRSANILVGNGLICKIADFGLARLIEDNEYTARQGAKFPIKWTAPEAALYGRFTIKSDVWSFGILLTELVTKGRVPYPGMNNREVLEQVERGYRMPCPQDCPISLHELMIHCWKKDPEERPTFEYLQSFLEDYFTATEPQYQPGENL

Sequence of Serine/threonine-protein kinase Nek7 (Homo sapiens) (Q8TDX7 whole entry, looked up): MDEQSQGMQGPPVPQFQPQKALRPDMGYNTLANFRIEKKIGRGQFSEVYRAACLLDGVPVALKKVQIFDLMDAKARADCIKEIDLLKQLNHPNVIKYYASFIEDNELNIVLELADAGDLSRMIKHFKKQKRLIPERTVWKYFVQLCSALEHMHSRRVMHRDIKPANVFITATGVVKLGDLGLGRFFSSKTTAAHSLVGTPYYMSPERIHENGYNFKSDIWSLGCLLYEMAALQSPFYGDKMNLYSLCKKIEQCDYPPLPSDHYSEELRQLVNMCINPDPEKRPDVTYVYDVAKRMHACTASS
Sequence of Macrophage colony-stimulating factor 1 receptor (Homo sapiens) (P07333 whole entry): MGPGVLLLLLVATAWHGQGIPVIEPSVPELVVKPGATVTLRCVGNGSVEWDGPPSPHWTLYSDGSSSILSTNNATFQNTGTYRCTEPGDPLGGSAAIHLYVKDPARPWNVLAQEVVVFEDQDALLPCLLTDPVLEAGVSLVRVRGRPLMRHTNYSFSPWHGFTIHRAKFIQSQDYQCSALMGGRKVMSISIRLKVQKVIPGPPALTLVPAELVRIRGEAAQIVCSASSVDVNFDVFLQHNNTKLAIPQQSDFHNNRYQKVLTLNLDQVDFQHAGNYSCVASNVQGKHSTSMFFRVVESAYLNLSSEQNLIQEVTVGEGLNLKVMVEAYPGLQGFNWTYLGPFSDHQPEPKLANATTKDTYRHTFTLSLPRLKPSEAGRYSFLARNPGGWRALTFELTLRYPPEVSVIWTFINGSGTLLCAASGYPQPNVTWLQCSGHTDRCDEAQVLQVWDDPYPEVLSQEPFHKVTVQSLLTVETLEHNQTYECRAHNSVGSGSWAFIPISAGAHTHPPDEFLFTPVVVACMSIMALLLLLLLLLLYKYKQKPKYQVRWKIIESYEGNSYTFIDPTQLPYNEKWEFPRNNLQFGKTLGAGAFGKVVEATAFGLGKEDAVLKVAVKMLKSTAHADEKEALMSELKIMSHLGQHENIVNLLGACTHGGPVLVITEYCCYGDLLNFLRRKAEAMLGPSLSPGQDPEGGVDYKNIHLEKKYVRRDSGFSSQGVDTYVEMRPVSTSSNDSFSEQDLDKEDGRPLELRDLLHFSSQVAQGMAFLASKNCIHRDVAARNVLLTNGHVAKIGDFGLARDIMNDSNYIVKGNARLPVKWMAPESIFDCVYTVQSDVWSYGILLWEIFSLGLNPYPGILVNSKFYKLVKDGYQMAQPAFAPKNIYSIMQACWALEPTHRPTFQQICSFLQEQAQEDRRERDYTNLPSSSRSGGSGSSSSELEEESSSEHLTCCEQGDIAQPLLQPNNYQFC
Sequence of Serine/threonine-protein kinase Nek6 (Homo sapiens) (Q9HC98 whole entry): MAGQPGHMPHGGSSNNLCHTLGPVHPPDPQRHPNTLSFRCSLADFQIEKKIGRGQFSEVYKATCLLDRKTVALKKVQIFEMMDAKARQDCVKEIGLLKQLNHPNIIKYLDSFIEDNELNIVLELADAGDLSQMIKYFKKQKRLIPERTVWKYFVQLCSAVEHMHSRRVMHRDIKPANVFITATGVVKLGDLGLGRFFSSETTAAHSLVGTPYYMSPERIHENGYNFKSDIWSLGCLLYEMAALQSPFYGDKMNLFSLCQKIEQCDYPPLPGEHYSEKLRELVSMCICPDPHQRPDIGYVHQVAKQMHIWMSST
Sequence of Serine/threonine-protein kinase PLK1 (Homo sapiens) (P53350 whole entry): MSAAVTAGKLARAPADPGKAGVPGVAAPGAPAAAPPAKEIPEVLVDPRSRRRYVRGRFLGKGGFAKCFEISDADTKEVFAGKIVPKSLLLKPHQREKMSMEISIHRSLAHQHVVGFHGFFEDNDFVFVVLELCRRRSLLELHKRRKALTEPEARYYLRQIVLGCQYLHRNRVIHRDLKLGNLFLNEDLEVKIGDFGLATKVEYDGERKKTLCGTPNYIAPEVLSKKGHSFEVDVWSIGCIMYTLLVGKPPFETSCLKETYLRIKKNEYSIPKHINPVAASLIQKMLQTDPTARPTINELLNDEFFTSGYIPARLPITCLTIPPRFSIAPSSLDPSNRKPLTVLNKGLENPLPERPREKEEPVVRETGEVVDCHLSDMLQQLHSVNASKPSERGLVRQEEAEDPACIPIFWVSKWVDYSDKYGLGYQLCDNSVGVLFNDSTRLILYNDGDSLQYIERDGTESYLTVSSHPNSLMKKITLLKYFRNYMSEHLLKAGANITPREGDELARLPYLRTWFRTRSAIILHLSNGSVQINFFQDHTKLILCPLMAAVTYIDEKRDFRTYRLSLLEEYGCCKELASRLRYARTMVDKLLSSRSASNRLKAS
Sequence of Vascular endothelial growth factor receptor 3 (Homo sapiens) (P35916 whole entry): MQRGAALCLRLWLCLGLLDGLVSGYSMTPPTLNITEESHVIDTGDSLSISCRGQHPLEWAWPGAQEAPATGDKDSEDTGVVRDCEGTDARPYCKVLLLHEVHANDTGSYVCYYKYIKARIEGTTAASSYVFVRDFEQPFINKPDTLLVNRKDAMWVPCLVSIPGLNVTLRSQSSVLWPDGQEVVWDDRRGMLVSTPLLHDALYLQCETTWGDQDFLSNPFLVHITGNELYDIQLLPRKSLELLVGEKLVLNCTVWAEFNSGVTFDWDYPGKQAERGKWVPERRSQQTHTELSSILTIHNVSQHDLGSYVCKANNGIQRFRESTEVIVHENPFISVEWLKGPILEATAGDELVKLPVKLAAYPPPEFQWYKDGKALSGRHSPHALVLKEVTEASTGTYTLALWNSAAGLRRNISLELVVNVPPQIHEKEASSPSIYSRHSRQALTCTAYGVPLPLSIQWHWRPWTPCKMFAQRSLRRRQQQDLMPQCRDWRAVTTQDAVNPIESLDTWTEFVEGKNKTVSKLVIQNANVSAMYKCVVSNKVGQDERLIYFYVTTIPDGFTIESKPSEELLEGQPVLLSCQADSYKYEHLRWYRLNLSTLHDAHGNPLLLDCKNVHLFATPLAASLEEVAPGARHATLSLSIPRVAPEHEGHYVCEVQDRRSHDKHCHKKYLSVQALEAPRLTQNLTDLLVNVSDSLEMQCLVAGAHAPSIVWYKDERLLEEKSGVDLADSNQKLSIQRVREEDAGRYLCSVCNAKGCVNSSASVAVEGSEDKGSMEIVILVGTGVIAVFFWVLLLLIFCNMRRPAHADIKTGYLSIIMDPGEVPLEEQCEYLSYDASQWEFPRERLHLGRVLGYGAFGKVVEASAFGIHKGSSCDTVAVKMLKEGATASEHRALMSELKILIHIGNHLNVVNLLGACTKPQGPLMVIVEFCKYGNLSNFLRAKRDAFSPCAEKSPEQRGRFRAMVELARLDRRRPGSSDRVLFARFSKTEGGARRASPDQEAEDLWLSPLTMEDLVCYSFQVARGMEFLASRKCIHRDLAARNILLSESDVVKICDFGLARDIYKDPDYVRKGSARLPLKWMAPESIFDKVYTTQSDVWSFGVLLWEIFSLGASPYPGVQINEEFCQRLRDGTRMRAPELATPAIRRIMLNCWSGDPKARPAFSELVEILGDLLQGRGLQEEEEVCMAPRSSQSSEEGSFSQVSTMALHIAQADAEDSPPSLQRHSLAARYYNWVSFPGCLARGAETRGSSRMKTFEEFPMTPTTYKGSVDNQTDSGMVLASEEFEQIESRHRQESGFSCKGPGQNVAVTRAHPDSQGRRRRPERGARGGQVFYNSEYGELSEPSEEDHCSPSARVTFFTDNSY

| Structure (SMILES) | inhibition [1] [%] | inhibition [2] [%] | inhibition [3] [%] | inhibition [4] [%] | inhibition [5] [%] | inhibition [6] [%] | inhibition [7] [%] | inhibition [8] [%] | inhibition [9] [%] | inhibition [10] [%] | inhibition [11] [%] | inhibition [12] [%] | inhibition [13] [%] | inhibition [14] [%] | inhibition [15] [%] | inhibition [16] [%] | inhibition [17] [%] | inhibition [18] [%] | inhibition [19] [%] | inhibition [20] [%] |
| --- | --- | --- | --- | --- | --- | --- | --- | --- | --- | --- | --- | --- | --- | --- | --- | --- | --- | --- | --- | --- |
| O=S(=O)(CCOCc1ccc(-c2ccc3ncnc(Nc4ccc(OCc5cccc(F)c5)c(Cl)c4)c3c2)o1)c1ccccc1 | 0.73 | 1.11 | 1.59 | 3.36 | 2.18 | 0.77 | 0.7 | 1.66 | 5.83 | 5 | 0.79 | 2.52 | 2.68 | 6.45 | -7.19 | 5.04 | 14 | -1.86 | 7.49 | 2.16 |
| NC(=O)c1cccc(Nc2nccc(Nc3cccc(F)c3)n2)c1 | 3.29 | 2.58 | 5.37 | 3.22 | 1.09 | 0.35 | 0.89 | 2.07 | 1.47 | 8.72 | 11 | 2.05 | 6.07 | 2.31 | 21.2 | 1.81 | 30.6 | 22.1 | 62.5 | 7.98 |
